High-throughput results as filed in PubChem.
An excerpt weighted towards active compounds, which were near 3.5% of everything screened.
MBD2 inh = inhibitors of MBD2 binding to methylated DNA, primary screen, biochemical, TR-FRET, DNA-binding domain, human; hit rate 0.31% among 370,000; inhibition, % at 4.4 µM; Methyl-CpG-binding domain protein 2 (Homo sapiens), Q9UBB5; MBD2 binding to methylated oligonucleotide; AID 686964, 2013; in the data active = inhibition above about 13%
LEDGF integ inh = blockers of LEDGF/p75-dependent integrase strand transfer – biochemical, TR-FRET, high throughput, primary screen. inhibition, % at 3.7 µM. TR-FRET IN-LEDGF/p75 DNA integration, Eu/Cy5. hit rate 0.64% among 370,000. AID 743269, 2014;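 active = inhibition above the screen-wide mean plus 3 SD, cut at about 13% in these data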;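 note: signal is the Cy5 over europium emission ratio at 671 and 618 nm; 0% = plate median of compound wells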
UHRF1 binding = UHRF1 methylated DNA binding inhibitors, primary screen, counter-screen for MBD2 inhibitor project, biochemical, TR-FRET, human UHRF1, single concentration; inhibition, % at 4.4 µM; UHRF1 binding to methylated oligo; hit rate 0.75% among 370,000; in the data active = inhibition above about 21%;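 note: UHRF1 SRA domain binding a hemimethylated CpG hairpin DNA probe; 0% = median of test compound wells and 100% = reference inhibitor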
Target sequence (Q96T88 whole entry, looked up, the tested form may be a part): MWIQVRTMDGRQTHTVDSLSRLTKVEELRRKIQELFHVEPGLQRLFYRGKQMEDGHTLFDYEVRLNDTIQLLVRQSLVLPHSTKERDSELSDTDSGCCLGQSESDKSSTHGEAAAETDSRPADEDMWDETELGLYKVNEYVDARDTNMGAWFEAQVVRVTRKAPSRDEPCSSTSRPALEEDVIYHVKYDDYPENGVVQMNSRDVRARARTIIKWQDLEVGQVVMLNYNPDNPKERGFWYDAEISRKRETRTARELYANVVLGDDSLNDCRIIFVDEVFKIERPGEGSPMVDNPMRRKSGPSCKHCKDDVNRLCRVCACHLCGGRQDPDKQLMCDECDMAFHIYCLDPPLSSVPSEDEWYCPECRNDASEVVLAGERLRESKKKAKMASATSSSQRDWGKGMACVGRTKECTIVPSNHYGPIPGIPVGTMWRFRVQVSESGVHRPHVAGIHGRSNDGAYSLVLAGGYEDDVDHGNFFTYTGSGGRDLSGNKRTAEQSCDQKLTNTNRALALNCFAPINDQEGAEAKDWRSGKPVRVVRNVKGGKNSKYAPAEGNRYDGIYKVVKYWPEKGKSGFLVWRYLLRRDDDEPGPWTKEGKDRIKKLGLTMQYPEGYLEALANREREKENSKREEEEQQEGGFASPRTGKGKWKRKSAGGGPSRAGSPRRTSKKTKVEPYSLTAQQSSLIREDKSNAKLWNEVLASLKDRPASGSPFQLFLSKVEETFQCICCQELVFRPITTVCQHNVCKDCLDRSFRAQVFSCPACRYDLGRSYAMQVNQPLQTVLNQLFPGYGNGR
DNMT1 inh = human DNMT1 methyltransferase inhibitors, primary screen, biochemical, molecular beacon, fluorescence, HinP1I cleavage, uHTS; DNA (cytosine-5)-methyltransferase 1 (Homo sapiens), P26358; inhibition (reported as % activation of signal), % at 10 µM; hit rate 0.83% among 360,000; in the data active = inhibition above about 50%
PG9 binder = binders of HIV-1 gp120 antibody PG9, primary screen, biochemical, TR-FRET; HIV-1 gp120 / PG9 antibody interaction; TR-FRET gp120-PG9 antibody binding; inhibition, % at 6.7 µM; hit rate 0.43% among 360,000; AID 624416, 2012; in the data active = inhibition above about 8.5%
rCAG binder = binders of r(CAG) RNA repeats, primary screen, biochemical, fluorescence; AID 651821, 2012; r(CAG) RNA repeat, TO-PRO-1 dye displacement fluorescence; inhibition, % at 3 µM; hit rate 1.3% among 370,000;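 active = inhibition above the plate cutoff, the mean of all test compounds on that plate plus 3 SD, cut at about 35% in these data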;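 note: 0% = DMSO alone and 100% = 100 µM mitoxantrone as full dye displacement; higher means more dye released from RNA so lower well fluorescence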
rCAG bind conf = small molecules binding CAG repeat RNA – biochemical, fluorescence, confirmation. shares compounds with rCAG binder. r(CAG) RNA repeat, TO-PRO-1 dye displacement fluorescence. inhibition, % at 3 µM. hit rate 70% among 4,300. AID 652065, 2013;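 active = inhibition above a per-plate cutoff, the mean inhibition of sample wells plus 3 SD, cut at about 35% in these data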;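 note: loss of TO-PRO-1 fluorescence as compound displaces dye from 1x1 AA loop RNA; 0% = DMSO only wells and 100% = 100 µM mitoxantrone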
dCAG dye counter = displacement of TO-PRO-1 from CAG DNA duplex, counter-screen for rCAG RNA repeat binder project, biochemical, fluorescence, TO-PRO-1 dye, d(CAG) DNA oligo; shares compounds with rCAG binder; d(CAG) DNA oligo TO-PRO-1 dye displacement; inhibition, % at 3 µM; hit rate 94% among 4,300; AID 652068, 2013;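 active = inhibition above its plate's cutoff, the mean test-well inhibition plus 3 SD, cut at about 4.8% in these data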;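 note: 0% = DNA dye mix with DMSO and 100% = 100 µM mitoxantrone; hits displace the dye from DNA and so lower well fluorescence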
Numbers without * were called inactive; i = inactive; x = no result given.

SMILES | MBD2 inh | LEDGF integ inh | UHRF1 binding | DNMT1 inh | PG9 binder | rCAG binder | rCAG bind conf | dCAG dye counter
O=C(O)C1=C2C(=O)Nc3cccc(c32)C2(C1)C(=O)Nc1ccccc12 (stereo unspecified) | 1 | 5 | -3 | -4 | -3 | 39* | 59* | 22*
Cc1ccccc1S(=O)(=O)N1[C@@H](c2ccc(Cl)cc2)C(C(=O)O)=CC[C@H]1c1ccc(Cl)cc1 | -1 | 7 | -2 | 6 | 0 | 80* | 80* | 40*
[N-]=C=C1C(=S)NC(=O)[C@H]([n+]2ccccc2)[C@H]1c1ccc(Cl)cc1 | -5 | -1 | -1 | -11 | 9 | 44* | 64* | 28*
CC(C)c1ccc(NC(=O)Nc2nc(C(N)C3CCCCC3)cs2)cc1 (stereo unspecified) | 0 | 7 | 2 | 6 | 1 | 35* | 21 | 5.5*
COC(=O)c1c(C)[nH]c(C(=O)OC(C)C(=O)N(C)C2CCCCC2)c1C (stereo unspecified) | 7 | -1 | 2 | -1 | 2 | -8 | x | x
NC(Cc1ccc(O)c([N+](=O)[O-])c1)C(=O)O (stereo unspecified) | 2 | -1 | 2 | 10 | 1 | -3 | x | x
COc1ccc(C2=Nc3ccccc3N(C(=O)c3ccc4ncccc4c3)C2C(=O)NC2CCCC2)cc1 (stereo unspecified) | -2 | -5 | 3 | x | -1 | 9 | x | x
COc1ccc(CN(C)S(=O)(=O)c2nnc(NC(=O)c3cccc(C)c3)s2)cc1OC | 0 | -2 | 0 | -2 | 2 | 67* | 53* | 17*
O=c1oc(-c2cccc(Cl)c2)nc2c1cnn2-c1ccccc1 | 5 | -2 | 0 | 17 | 1 | -2 | x | x
CCCCn1nnnc1C1(C)CCC(=O)N1Cc1ccco1 (stereo unspecified) | 1 | -3 | 6 | x | 1 | 1 | x | x
O=[N+]([O-])c1ccc(N=Nc2ccc(O)cc2O)cc1 | -6 | 1 | 1 | 3 | -8 | 11 | x | x
Cc1cccc(NS(=O)(=O)c2nnc(NC(=O)C3CCCCC3)s2)c1 | -3 | 2 | 0 | -3 | 0 | 37* | 20 | 5.3*
Cc1ccc(C)n1NC(=O)c1ccccc1O | 1 | 2 | -1 | -24 | -1 | 36* | 22 | 13*
CCn1c(=O)n2n(c1=O)[C@]1(C=C(C)C2)CN(Cc2ccc(OC)cc2OC)C(NC(=O)c2ccccc2)=N1 | 3 | 3 | 3 | x | x | x | x | x
Cc1ccc(/C=N/n2c(-c3ccccc3)n[nH]c2=S)cc1 | 3 | -5 | -1 | -1 | -1 | 18 | x | x
CC(C)=CCC[C@H](C)C[C@@H]1Cc2[nH][nH]c(=O)c2[C@@H](c2ccc(F)cc2)O1 | -3 | -1 | -3 | x | 0 | 7 | x | x
Cc1ccc2nc(-c3ccc(NC(=O)CSCC(=O)O)cc3)sc2c1 | 5 | 5 | -3 | -1 | 1 | 53* | 39* | 11*
O=C(CSC1=NS(=O)(=O)c2cc(Cl)ccc2N1)Nc1cccc(F)c1 | 5 | 5 | -2 | -3 | 0 | 60* | 42* | 12*
O=C(Nc1c(C(=O)O)[nH]c2ccccc12)c1cccc(C(F)(F)F)c1 | -5 | 2 | 0 | -2 | -2 | 39* | 21 | 3
O=C(NC1CCOCC1)C1CCC(=O)N(CCc2cccc(F)c2)C1 (stereo unspecified) | 7 | -3 | 5 | -1 | -2 | -4 | x | x
Cc1ccccc1OCCCC(=O)Nc1ccc(S(=O)(=O)Nc2onc(C)c2C)cc1 | 4 | 0 | 2 | 1 | -5 | 52* | 34 | 9.4*
CCOC(=O)C1=C(C)N=c2s/c(=C\c3ccc(OCC(=O)O)cc3)c(=O)n2C1c1ccccc1OC (stereo unspecified) | 6 | -2 | -1 | 3 | 0 | 31 | x | x
Cc1cc(F)ccc1S(=O)(=O)Nc1ccccc1C(=O)Nc1ccc2[nH]c(=O)[nH]c2c1 | 1 | 2 | -1 | -7 | -1 | 61* | 63* | 26*
COc1ccc(Br)cc1C=NNC(=O)c1ccncc1 | -2 | -6 | -2 | x | x | 2 | x | x
c1ccc(Cn2ccc3ccc(-c4ccc5ccn(Cc6cccc(-c7ccsc7)c6)c5c4)cc32)cc1 | -3 | 0 | -2 | x | x | 14 | x | x
SMILES | MBD2 inh | LEDGF integ inh | UHRF1 binding | DNMT1 inh | PG9 binder | rCAG binder | rCAG bind conf | dCAG dye counter
COc1cc(N)c(Cl)cc1C(=O)OCC(=O)N1CCCCCC1 | 8 | -6 | 19 | 2 | 2 | -1 | x | x
O=C(c1cccc(F)c1)N1CCN(Cc2ccc3c(c2)OCO3)CC1 | -2 | 6 | 3 | -1 | -3 | -5 | x | x
O=C(O)c1ccc(Nc2nc(-c3cc4ccccc4oc3=O)cs2)cc1O | -4 | 3 | -1 | -3 | 0 | 72* | 84* | 48*
C/C(=N\NC(=O)c1ccc(O)cc1O)c1cccnc1 | 0 | 1 | 1 | 3 | -4 | 3 | x | x
COc1ccc2c(c(-c3ccccc3)cn2C)c1-c1ccccc1 | 4 | 0 | 0 | x | x | 1 | x | x
Oc1ccc(Cl)cc1Sc1cc(Cl)ccc1O | -1 | 10 | 1 | -19 | -2 | 38* | 43* | 12*
CCOc1ccc2sc(NS(=O)(=O)c3ccc(OC)c(OC)c3)nc2c1 | 0 | -6 | 10 | 2 | -3 | 52* | 26 | 5.9*
CCc1nnc(NS(=O)(=O)c2ccc(N=Cc3c(C)[nH]n(-c4ccc(Cl)cc4)c3=O)cc2)s1 | -4 | 3 | -5 | 0 | -2 | 49* | 84* | 59*
